PubChem BioAssay (NCATS)
Records with an inconclusive call do not appear. The source made the active and inactive calls. Calls follow the shape of the dose curve; as a rule, active = well fitted inhibition curve with a large enough effect; inconclusive = small, poorly fitted or top-dose-only effect; inactive = flat fitted curve, though single readings scatter.

What was measured:
Assay in all cases: Cytotoxic Profiling of Annotated Libraries Using Quantitative High-Throughput Screening (AID 1296008); also: nearly all actives have a fitted effect of over 60% in size
Conditions in all cases: Five cell lines viability, CellTiter-Glo ATP luminescence, 48-72 h; max response: stronger effect = lower value
CRL-7250 = system: CRL-7250
Outline: (§1)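 Cytotoxicity was measured as CellTiter-Glo ATP luminescence, read after 10 min at room temperature. Compound treatment of the cells lasted 48 or 72 hr at 37 degrees Celsius in a qHTS format.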

HEK293 = system: HEK293
Outline: as §1

HaCat = system: HaCat
Outline: as §1

KB-3-1 = system: KB-3-1
Outline: as §1

NIH3T3 = system: NIH3T3
Outline: as §1

Measured: max response
% is scaled to controls: 0 for no effect and ±100 for the full control effect.

C[C@@H]1C[C@@H](O)[C@@]23CO[C@]2(CO)C[C@@H](O)CC3[C@@]12CC(c1ccoc1)OC2=O (stereo not given in full)
inactive: CRL-7250 -3.28% | HEK293 0.731% | HaCat | KB-3-1 | NIH3T3

O=C(/C=C/c1ccc(O)c(O)c1)O[C@H]1[C@@H]2C=CO[C@@H](O[C@@H]3O[C@H](CO)[C@@H](O)[C@H](O)[C@H]3O)[C@@H]2[C@@]2(CO)O[C@@H]12
inactive: CRL-7250 -3.33% | HEK293 -6.64% | HaCat | KB-3-1 | NIH3T3 -4.11%

COc1ccc(C(=O)CC(=O)O)c2c1C=CC(C)(C)O2
inactive: CRL-7250 | HEK293 -7.49% | HaCat | KB-3-1 7.77% | NIH3T3 -1.38%

C/C=C1/[C@H](O[C@@H]2O[C@H](CO)[C@@H](O)[C@H](O)[C@H]2O)OC=C2C(=O)O[C@@H]3C[C@@H](C(C)CO)[C@H](COC(=O)C[C@H]21)[C@H]3C (stereo not given in full)
inactive: CRL-7250 3.26% | HEK293 -21.8% | HaCat | KB-3-1 | NIH3T3 1.25%

C[C@@H]1O[C@@H](O[C@@H]2[C@@H](O)[C@H](O[C@H]3[C@H](O[C@H]4CC[C@@]5(C)C(CC[C@]6(C)C5CC=C5[C@@H]7CC(C)(C)CC[C@]7(C(=O)O[C@@H]7O[C@H](CO)[C@@H](O)[C@H](O)[C@H]7O)CC[C@]56C)C4(C)C)O[C@H](C(=O)O)[C@@H](O)[C@@H]3O)OC[C@H]2O)[C@H](O)[C@H](O)[C@H]1O (stereo not given in full)
inactive: CRL-7250 2.65% | HEK293 -0.54% | HaCat | KB-3-1 | NIH3T3

CC(=O)/C=C/C1(O)C(C)(C)CC(O)CC1(C)O (stereo not given)
inactive: CRL-7250 -6.38% | HEK293 -4.83% | HaCat | KB-3-1 | NIH3T3

CC1(C)O[C@H]2CC(=O)OC[C@@]23C1=C(O)C(=O)[C@]1(C)C3CC[C@@]2(C)[C@H](c3ccoc3)OC(=O)[C@H]3O[C@]321 (stereo not given in full)
inactive: CRL-7250 | HEK293 1.52% | HaCat | KB-3-1 | NIH3T3

CC(C)C1CCC(CO)=CC1/C=C(\CO)C(=O)OCC1(O)CCC(C(C)C)C2C=C(C(=O)O)COC(=O)C21 (stereo not given)
inactive: CRL-7250 | HEK293 | HaCat -2.47% | KB-3-1 | NIH3T3 -0.853%

COc1cc(C[C@@]2(O)CO[C@@H](c3ccc(O[C@@H]4O[C@H](CO)[C@@H](O)[C@H](O)[C@H]4O)c(OC)c3)[C@H]2CO)ccc1O
inactive: CRL-7250 -6.96% | HEK293 0.509% | HaCat -8.64% | KB-3-1 1.94% | NIH3T3

COC1CC(O[C@H]2CC[C@@]3(C)C(=CC[C@]4(O)C3[C@H](O)[C@@H](O)[C@]3(C)[C@@H]([C@H](C)O)CC[C@@]34O)C2)OC(C)C1OC1CC(OC)C(OC2CC(OC)C(OC3OC(C)C(OC4OC(CO)C(O)C(O)C4O)C(OC)C3O)C(C)O2)C(C)O1 (stereo not given in full)
inactive: CRL-7250 -21.7% | HEK293 -82.7% | HaCat | KB-3-1 2.22% | NIH3T3 -54.6%

COc1cc(CCCO)ccc1O[C@@H]1O[C@H](CO)[C@@H](O)[C@H](O)[C@H]1O
inactive: CRL-7250 | HEK293 0.679% | HaCat | KB-3-1 | NIH3T3 -1.2%

CC(=C\C(C)O)/C=C(\C)C(=O)CC1CC(CC(N)=O)CC(=O)O1 (stereo not given)
inactive: CRL-7250 | HEK293 1.11% | HaCat | KB-3-1 | NIH3T3

COC(=O)C1=CO[C@@H](O[C@@H]2O[C@H](CO)[C@@H](O)[C@H](O)[C@H]2O)[C@@H]2[C@@H](CO)[C@@H](O)C(O)[C@H]12 (stereo not given in full)
inactive: CRL-7250 | HEK293 -5.81% | HaCat | KB-3-1 | NIH3T3 1.79%

C[C@]1(O)CC[C@@H]2C(C(=O)O)=CO[C@@H](O[C@@H]3O[C@H](COC(=O)/C=C/c4ccc(O)c(O)c4)[C@@H](O)[C@H](O)[C@H]3O)[C@@H]21
inactive: CRL-7250 | HEK293 0.933% | HaCat | KB-3-1 9.19% | NIH3T3

C=C1CCC2C(C)(C)CC(O)CC2(C)C1CCC(C)CC(=O)O (stereo not given)
inactive: CRL-7250 -5.49% | HEK293 1.49% | HaCat | KB-3-1 -5.43% | NIH3T3 -0.43%

NC1(c2ccc(NC(=O)c3ccnc(-c4cc(C(=O)O)ccn4)c3)cc2)CC1
inactive: CRL-7250 | HEK293 -8.28% | HaCat | KB-3-1 | NIH3T3

CC1=C2CC(=O)C(C)CC/C=C(\C)CC2(O)OC1=O (stereo not given)
inactive: CRL-7250 -4.8% | HEK293 0.476% | HaCat 2.42% | KB-3-1 3.81% | NIH3T3

COc1cc(C)c(C(=O)O[C@@H]2[C@H](O)[C@@H](CO)O[C@H]2n2ccc(=O)[nH]c2=O)c(OC)c1
inactive: CRL-7250 | HEK293 3.08% | HaCat | KB-3-1 | NIH3T3 2.52%

COc1cc(Nc2nc3c(s2)CCCC3c2ccccc2)ccc1-n1cnc(C)c1 (stereo not given)
inactive: CRL-7250 | HEK293 3.81% | HaCat -4.18% | KB-3-1 -3.56% | NIH3T3

CC1(C)CC[C@]2(C(=O)O[C@@H]3O[C@H](CO)[C@@H](O)[C@H](O)[C@H]3O)CC[C@]3(C)C(=CCC4[C@@]5(C)C[C@H](O)[C@H](O[C@@H]6O[C@H](C(=O)O)[C@@H](O)[C@H](O)[C@H]6O)[C@@](C)(CO)C5CC[C@]43C)C2C1 (stereo not given in full)
inactive: CRL-7250 -4.26% | HEK293 1.87% | HaCat | KB-3-1 -16.3% | NIH3T3

C/C=C/C=C/C(O)=C1/C(=O)[C@]2(C)C(=O)[C@@](C)(O)[C@H]1[C@H]([C@@]1(C)OC(=O)C(C)=C1O)[C@H]2C(=O)CC/C=C/C
inactive: CRL-7250 | HEK293 -3.93% | HaCat | KB-3-1 | NIH3T3

CNc1nc(Nc2cn(C(C)(C)C#N)nc2C)ncc1C(F)(F)F
inactive: CRL-7250 0.355% | HEK293 -5.29% | HaCat | KB-3-1 6.02% | NIH3T3 -4.77%

COc1c2c(c(C)c3c1C(=O)OC3)OC1(C)CC(O)C34OC(OC)(CCC3(C)C1C2)OC4(C)CO (stereo not given)
inactive: CRL-7250 | HEK293 -8.39% | HaCat 2.59% | KB-3-1 | NIH3T3

C=C1[C@H](OC(C)=O)[C@H]2[C@@H](OC(C)=O)C(C)C[C@]2(OC(C)=O)C(=O)[C@H](C)/C=C/C(C)(C)C(=O)[C@H](OC(=O)C(C)C)[C@H]1OC(C)=O (stereo not given in full)
inactive: CRL-7250 2.65% | HEK293 -3.57% | HaCat | KB-3-1 | NIH3T3

CC(=O)O[C@H]1C[C@@H](O)C(C)(C)C2C[C@@H](OC(C)=O)[C@]3(C)C(CC[C@@]4(C)[C@H](c5ccoc5)OC(=O)[C@H]5O[C@]543)[C@]21C (stereo not given in full)
inactive: CRL-7250 -9.34% | HEK293 -3.17% | HaCat | KB-3-1 | NIH3T3 1.84%

CNc1nc(Cc2ccccc2)nc2c1CCNC[C@@H]2C
inactive: CRL-7250 -3.14% | HEK293 -0.288% | HaCat -17.6% | KB-3-1 -9.65% | NIH3T3

C[C@@H]1O[C@@H](O[C@@H]2\C=C/C=C\C=C/C=C\C[C@H](C)OC(=O)/C=C\[C@H]3O[C@@H]3C[C@H](O)C[C@]3(O)C[C@@H](O)[C@@H](C(=O)O)[C@H](C2)O3)[C@H](O)[C@H](N)[C@@H]1O
inactive: CRL-7250 3.44% | HEK293 3.56% | HaCat | KB-3-1 | NIH3T3 3.56%

CC(C)CC[C@@H](O)[C@](C)(O)[C@H]1CC[C@@]2(O)C3=CC(=O)[C@@H]4C[C@@H](O)[C@@H](O)C[C@]4(C)[C@H]3CC[C@]12C
inactive: CRL-7250 -1.43% | HEK293 3.83% | HaCat 4.07% | KB-3-1 | NIH3T3

Nc1ncnc2c1C(=O)N(c1ccc(C3CCC(CC(=O)O)CC3)cc1)CCO2 (stereo not given)
inactive: CRL-7250 2.41% | HEK293 -15.1% | HaCat | KB-3-1 | NIH3T3

CCC(C)C(=O)O[C@H]1[C@@H](O[C@H]2O[C@H](CO)[C@@H](O)[C@H](O)[C@H]2O)O[C@H](CO)[C@@H](O)[C@@H]1O (stereo not given in full)
inactive: CRL-7250 -1.24% | HEK293 -6.33% | HaCat | KB-3-1 -0.199% | NIH3T3 2.16%

C/C=C(\C)C(=O)OC[C@H]1O[C@@H](O[C@H]2[C@@H](O[C@H]3O[C@H](CO)[C@@H](O)[C@H](O)[C@H]3O[C@@H]3O[C@H](CO)[C@@H](O)[C@H](O)[C@H]3O)O[C@H](COC(=O)/C(C)=C/C)[C@@H](O)[C@@H]2O)[C@H](O)[C@@H](O)[C@@H]1O
inactive: CRL-7250 | HEK293 -5.43% | HaCat | KB-3-1 -3.26% | NIH3T3 3.7%

COc1c(-c2ccc(O)cc2)cc(OC)c2c1oc1cc(O)c(OC3OC(CO)C(O)C3O)cc12 (stereo not given)
inactive: CRL-7250 -0.713% | HEK293 -3.64% | HaCat -7.87% | KB-3-1 | NIH3T3

C[C@@H]1O[C@@H](O[C@H]2[C@@H]3C=CO[C@@H](O[C@@H]4O[C@H](CO)[C@@H](O)[C@H](O)[C@H]4O)[C@@H]3[C@@]3(CO)O[C@@H]23)[C@H](O)[C@H](OC(=O)/C=C/c2ccc(O)cc2)[C@H]1OC(=O)/C=C/c1ccc(O)cc1
inactive: CRL-7250 4.25% | HEK293 -0.28% | HaCat | KB-3-1 2.65% | NIH3T3 -10.1%

CC[C@H](NC(=O)c1c(O)c(-c2ccccc2)nc2ccccc12)c1ccccc1
inactive: CRL-7250 | HEK293 -9.53% | HaCat | KB-3-1 -1.35% | NIH3T3

CC1C2=CC(=O)OC2(O)CC2C1C(O)CC1C(C)(CO)CCCC21C (stereo not given)
inactive: CRL-7250 | HEK293 2.57% | HaCat | KB-3-1 0.829% | NIH3T3

COC(=O)C1=CO[C@@H](O[C@@H]2O[C@H](CO)[C@@H](O)[C@H](O)[C@H]2O)[C@H]2[C@@H]1[C@H](O)[C@H](O)[C@]2(C)O
inactive: CRL-7250 -3.33% | HEK293 1.23% | HaCat | KB-3-1 1.73% | NIH3T3 2.04%
